# From the supplement of paper PMC6555819
# System: PPARg:RXRa (NR concentration 180 nM, RXRa partner concentration 90 nM)
# Test: PBM binding z-score (relative to random genomic background probes); higher = stronger binding; sequences stand for … in GC…GCGATTGACAGCGTAGAATGAAGG
# In short: (§1)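 Ligand-free nuclear receptor dimers were bound for 1 h to custom Agilent 4×180K protein-binding microarrays. Detection used antibodies against each partner (one per run). Binding z-scores rest on regression-normalized fluorescence, with random background probes as the reference.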
row,Sequence,PBM binding z-score
1,ATTTGTAGGTTAGGGTCATTCAGAAAGTAGGGAA,6.37
2,CATACAGGGACAGCTAGGCCAGAGTAGGGACGGC,0.544
3,CAAACTAGGTCACCAGGACAGTGAAGAGGTTGGA,9.26
4,ATATGTAGCTTAGGGTCATTCAGAAAGTAGGGAA,2.42
5,CGAACTAGATCAAAGGACAGTGAAAGGCGACGTA,3.32
6,ATCTCTAGGTAAAGTTCAGCGAAAGATCGATAGA,3.77
7,CGCACTAGGTCAAAGGACAGTGAAAGGCGACGTA,10.1
8,CGAACGAGGTCAGAACAGGACAGTGAAGGATGAT,4.86
9,CGAACTAGGTCATCGAGGACAGTGAATACATTGA,7.79
10,CGTCCAAGGTCATAGGAGTTCAGTGAAGACAGAT,4.86
11,CGAACTAGGTCAAAGGACAGTGAGAGGCGACGTA,10.3
12,TCTAGTTGGTGACGGAGGTCACACACGACGGGTA,2.52
13,CGAACTAAGTCAAAGGACAGTGAAAGGCGACGTA,2.74
14,CCTACTGGGTCATTCAGAGGTCATTGATCATATG,6.55
15,CGAACTAGGACATCCAGGACAGTGAATACATTGA,1.35
16,ATCGAAAAGTCGAAGGTGAGTATACCCACCCGAA,0.704
17,CGAACTAGGTCAAAGGAGAGTGAAAGGCGACGTA,8.9
18,CAAAGTAGGTCAAGAGGTCAAAGTCCGCTTCCCG,10.3
19,CGAACTAGGTCACCAGGACAGTGACGAGGTTGGA,8.62
20,CGAACTAAGTCACCAGGACAGTGAAGAGGTTGGA,0.494

row,Sequence,PBM binding z-score
1,ATCTCTAGGTAACAAGGTCAGTGAAAGAGAGGAC,3.64
2,CCTACTGGGCCATACAGAGGTCATTGATCATATG,2.98
3,TCTAGTTGGTTACGGAGGTCACACACGACGGGTA,2.59
4,CGAACTAGCTCAAAGGACAGTGAAAGGCGACGTA,1.06
5,CGAACTAGGTCAAAGGAAAGTGAAAGGCGACGTA,8.32
6,CCTGGCAGGCCAGGGTCACTCAAGCATTTCGCTT,0.292
7,ATCGAAATGTCGTGAGGTGAGTATACAGAAAGGC,0.546
8,ATATGTAGGTTAGGTTCATTCAGAAAGTAGGGAA,4.93
9,CGAACTAGGTCAAAGGACAGTGCAAGGCGACGTA,10.3
10,CGAACTAGGTCAAAGGACAGTGAAAGGCGACGTA,10.1
11,AATACAGGGTCCTCGTAGGCCAGAGTACGCACAG,0.721
12,GCTGCTAGGTTAACTGATGGTCAGCTAAAGCTCG,-0.15
13,TAGCCTAGGTCAAGCGGGCCAGTATAGTGTCGGC,2.12
14,TTACGAAGGTGAAAGGTCGTTGATGCACGCCTTG,8.12
15,ATCGAAAGGTCGCAGGTGAGTATACCCACCCGAA,4.34
16,CATACCGGGTCAGCTAGGCCAGAGTAGGGACGGC,2.07
17,CGAACTAGGGCACCAGGACAGTGAAGAGGTTGGA,4.04
18,ATATGTAGGTTAGGGTCATTCCGAAAGTAGGGAA,7.77
19,ACTCGGAGGACAAACGTCAGAGCTACGCCAGTGA,0.904

# System: PPARg:RXRa 270nM:90nM, anti-RXR (NR concentration 270 nM, RXRa partner concentration 90 nM)
# Test: as above
# In short: as §1
row,Sequence,PBM binding z-score
1,ATTTGTAGGTTAGGGTCATTCAGAAAGTAGGGAA,5.83
2,CATACAGGGACAGCTAGGCCAGAGTAGGGACGGC,-0.673
3,CAAACTAGGTCACCAGGACAGTGAAGAGGTTGGA,7.14
4,ATATGTAGCTTAGGGTCATTCAGAAAGTAGGGAA,3.28
5,CGAACTAGATCAAAGGACAGTGAAAGGCGACGTA,4.89
6,ATCTCTAGGTAAAGTTCAGCGAAAGATCGATAGA,4.78
7,CGCACTAGGTCAAAGGACAGTGAAAGGCGACGTA,8.55
8,CGAACGAGGTCAGAACAGGACAGTGAAGGATGAT,4.15
9,CGAACTAGGTCATCGAGGACAGTGAATACATTGA,6.42
10,CGTCCAAGGTCATAGGAGTTCAGTGAAGACAGAT,5.44
11,CGAACTAGGTCAAAGGACAGTGAGAGGCGACGTA,8.86
12,TCTAGTTGGTGACGGAGGTCACACACGACGGGTA,3.45
13,CGAACTAAGTCAAAGGACAGTGAAAGGCGACGTA,4.16
14,CCTACTGGGTCATTCAGAGGTCATTGATCATATG,5.9
15,CGAACTAGGACATCCAGGACAGTGAATACATTGA,0.774
16,ATCGAAAAGTCGAAGGTGAGTATACCCACCCGAA,0.332
17,CGAACTAGGTCAAAGGAGAGTGAAAGGCGACGTA,7.8
18,CAAAGTAGGTCAAGAGGTCAAAGTCCGCTTCCCG,8.87
19,CGAACTAGGTCACCAGGACAGTGACGAGGTTGGA,6.98
20,CGAACTAAGTCACCAGGACAGTGAAGAGGTTGGA,0.0365

row,Sequence,PBM binding z-score
1,ATCTCTAGGTAACAAGGTCAGTGAAAGAGAGGAC,3.84
2,CCTACTGGGCCATACAGAGGTCATTGATCATATG,3.58
3,TCTAGTTGGTTACGGAGGTCACACACGACGGGTA,3.61
4,CGAACTAGCTCAAAGGACAGTGAAAGGCGACGTA,2.13
5,CGAACTAGGTCAAAGGAAAGTGAAAGGCGACGTA,7.07
6,CCTGGCAGGCCAGGGTCACTCAAGCATTTCGCTT,1.27
7,ATCGAAATGTCGTGAGGTGAGTATACAGAAAGGC,-0.0357
8,ATATGTAGGTTAGGTTCATTCAGAAAGTAGGGAA,4.37
9,CGAACTAGGTCAAAGGACAGTGCAAGGCGACGTA,8.27
10,CGAACTAGGTCAAAGGACAGTGAAAGGCGACGTA,8.6
11,AATACAGGGTCCTCGTAGGCCAGAGTACGCACAG,-0.0515
12,GCTGCTAGGTTAACTGATGGTCAGCTAAAGCTCG,0.209
13,TAGCCTAGGTCAAGCGGGCCAGTATAGTGTCGGC,2.59
14,TTACGAAGGTGAAAGGTCGTTGATGCACGCCTTG,7.35
15,ATCGAAAGGTCGCAGGTGAGTATACCCACCCGAA,4.73
16,CATACCGGGTCAGCTAGGCCAGAGTAGGGACGGC,1.87
17,CGAACTAGGGCACCAGGACAGTGAAGAGGTTGGA,3.54
18,ATATGTAGGTTAGGGTCATTCCGAAAGTAGGGAA,6.58
19,ACTCGGAGGACAAACGTCAGAGCTACGCCAGTGA,0.765
